According to PubChem BioAssay:
Calls of active or inactive are those of the source.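 The calls were made as follows, unless noted: active = primary screen hit whose fluorescence ratio, in both repeats, exceeds the weak agonist control mean by 3 SD; inactive = the rest.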

Tested on: TRPC4 (transient receptor potential cation channel C4 beta), mouse
Experiment: potentiation of DAMGO EC20 TRPC4 response – cell-based, second round, Fluo-4, HEK293 TRPC4beta/mu-opioid, 1 µM, confirmation (AID 2554)
Conditions: DAMGO EC20, Fluo-4 calcium flux, at 1 µM; hits give high values

SMILES	outcome	potentiation
COc1ccc(CN2CCN(Cc3ccccc3F)CC2)c(OC)c1	inactive	–
C/C(N)=C(/C#N)C(=O)COC(=O)CC12CC3CC(CC(C3)C1)C2	inactive	–
CCCCC[n+]1cccc2c3ccccc3ccc21	inactive	–
COc1ccc(OC)c(Nc2cc(-c3ccccc3)nc(N)n2)c1	inactive	–
CCC1CCCCN1Cc1nc2c(c(=O)n(C)c(=O)n2C)n1Cc1ccccc1 (stereo not given)	inactive	–
CCOC(=O)C1CCN(C2CCN(C(=O)c3oc4c(C)c(C)ccc4c3C)CC2)CC1	inactive	–
O=[N+]([O-])c1cccc(-c2nnc(C3CC3)o2)c1	inactive	–
CCOc1c(Cl)cc(CNCC(O)c2ccccc2)cc1OC (stereo not given)	inactive	–
O=C(c1cccc(C(=O)N2CCN(c3ccccc3)CC2)c1)N1CCN(c2ccccc2)CC1	inactive	–
Cc1ccn2c(-c3csc(NCc4ccco4)n3)c(C)nc2c1	inactive	–
COc1ccc(Nc2nc(N)c3ccccc3n2)c(OC)c1	inactive	–
CCc1c(C(=O)N2CCCN(C)CC2)csc1C	inactive	–
COc1ccc(C)cc1N(C(=O)c1snc(C(N)=O)c1N)C(C(=O)NC1CCCC1)c1ccc(F)cc1 (stereo not given)	inactive	–
CC(C)(c1ccccc1)c1ccc(OCCCNCCO)cc1	inactive	–
Cc1ccc(-n2nc(-c3cccs3)cc2C(=O)NCC2CCCO2)c(C)c1 (stereo not given)	inactive	–
CC(C)CCN1CCN(Cc2ccsc2)CC1CCO (stereo not given)	inactive	–
CN(CC1CCCN(CCc2cccc(C(F)(F)F)c2)C1)C(=O)c1cc2ccccc2o1 (stereo not given)	inactive	–
Oc1ccc(CN2CCc3ccccc3C2)c2cccnc12	inactive	–
COc1ccc(C2C(C(C)=O)=C(O)C(=O)N2c2ccc(Br)cc2)cc1 (stereo not given)	inactive	–
CCOC(=O)c1c(N)sc(C(O)(C(F)(F)F)C(F)(F)F)c1-c1ccccc1	inactive	–

SMILES	outcome	potentiation
CC1CCCN(CCCN2C(=O)C3C(C(=O)Nc4ccc(Cl)cc4)C4C=CC3(O4)C2C(=O)NC2CCCCC2)C1 (stereo not given)	inactive	–
O=C(C[n+]1cccc(CNC(=O)c2ccc(OC(F)F)cc2)c1)Nc1ccc(SC(F)F)cc1	inactive	–
Cc1ncsc1CCOC(=O)c1cccc([N+](=O)[O-])c1	inactive	–
CC#CC[N+](C)(C)CCCCCCCCCCCC	inactive	–
Cc1cc(OCc2cc(C(=O)NCCN3CCCCC3CO)no2)cc(C)c1Cl (stereo not given)	inactive	–
Cc1cc(N2CCC(C)CC2)nc2cccc(O)c12	inactive	–
Fc1ccccc1COc1ccc(Br)cc1CNCC1CCCO1 (stereo not given)	inactive	–
Cn1cc(CNCC2CCCO2)c(-c2ccc(Oc3ccccc3)cc2)n1 (stereo not given)	inactive	–
COc1cccc(C2=NN(C(=O)c3ccco3)C(c3ccco3)C2)c1 (stereo not given)	inactive	–
O=C(COC(=O)Cn1cnc2ccccc2c1=O)Nc1ccccc1Sc1ccc(Cl)cc1	inactive	–
NC(=O)c1nsc(C(=O)N(Cc2ccccc2Cl)C(C(=O)NCC2CCCO2)c2ccc(O)cc2)c1N (stereo not given)	inactive	–
O=C(NC1CCCCC1)N1CCN(C(c2ccccc2)c2ccccc2)CC1	inactive	–
Cc1ccc(NC(=S)N(CCCN(C)C)Cc2cc3cc4c(cc3[nH]c2=O)OCO4)c(C)c1	inactive	–
CCCC[n+]1c2ccccc2cc2ccccc21	inactive	–
CC(C)(C)CC(C)(C)NCC(O)COc1ccc2c(c1)CCC2 (stereo not given)	inactive	–
CCOc1ccc(Cl)cc1/C=N/O	inactive	–
O=C(C[n+]1cc(-c2ccc(Cl)c(Cl)c2)n2c1CCC2)N1c2ccccc2Sc2ccccc21	inactive	–
CC1CCc2c(sc3ncnc(SCC(=O)Nc4ccc(C(=O)O)cc4)c23)C1 (stereo not given)	inactive	–
NS(=O)(=O)c1ccc(Nc2nc(-c3ccc(O)cc3O)cs2)cc1	inactive	–
CCCn1c(NC(=O)c2ccc(Cl)c(S(=O)(=O)N3CCCC3)c2)nc2ccccc21	–	10% (active)

Tested on: TRPC4 beta (transient receptor potential cation channel C4), mouse
Experiment: potentiation of DAMGO EC20 TRPC4 response – cell-based, Fluo-4, HEK293 TRPC4beta/mu-opioid, confirmation (AID 2555;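 active = primary screen hit whose calcium fluorescence ratio, in both repeats, exceeds the weak agonist control mean by 3 SD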)
Conditions: DAMGO EC20, Fluo-4 calcium flux, at 10 µM; hits give high values

SMILES	outcome	potentiation
COc1ccc(CN2CCN(Cc3ccccc3F)CC2)c(OC)c1	inactive	–
C/C(N)=C(/C#N)C(=O)COC(=O)CC12CC3CC(CC(C3)C1)C2	inactive	–
CCCCC[n+]1cccc2c3ccccc3ccc21	inactive	–
COc1ccc(OC)c(Nc2cc(-c3ccccc3)nc(N)n2)c1	inactive	–
CCC1CCCCN1Cc1nc2c(c(=O)n(C)c(=O)n2C)n1Cc1ccccc1 (stereo not given)	inactive	–
CCOC(=O)C1CCN(C2CCN(C(=O)c3oc4c(C)c(C)ccc4c3C)CC2)CC1	inactive	–
O=[N+]([O-])c1cccc(-c2nnc(C3CC3)o2)c1	inactive	–
CCOc1c(Cl)cc(CNCC(O)c2ccccc2)cc1OC (stereo not given)	inactive	–
O=C(c1cccc(C(=O)N2CCN(c3ccccc3)CC2)c1)N1CCN(c2ccccc2)CC1	inactive	–
Cc1ccn2c(-c3csc(NCc4ccco4)n3)c(C)nc2c1	inactive	–
COc1ccc(Nc2nc(N)c3ccccc3n2)c(OC)c1	inactive	–
CCc1c(C(=O)N2CCCN(C)CC2)csc1C	inactive	–
COc1ccc(C)cc1N(C(=O)c1snc(C(N)=O)c1N)C(C(=O)NC1CCCC1)c1ccc(F)cc1 (stereo not given)	inactive	–
CC(C)(c1ccccc1)c1ccc(OCCCNCCO)cc1	inactive	–
Cc1ccc(-n2nc(-c3cccs3)cc2C(=O)NCC2CCCO2)c(C)c1 (stereo not given)	inactive	–
CC(C)CCN1CCN(Cc2ccsc2)CC1CCO (stereo not given)	inactive	–
CN(CC1CCCN(CCc2cccc(C(F)(F)F)c2)C1)C(=O)c1cc2ccccc2o1 (stereo not given)	inactive	–
Oc1ccc(CN2CCc3ccccc3C2)c2cccnc12	inactive	–
COc1ccc(C2C(C(C)=O)=C(O)C(=O)N2c2ccc(Br)cc2)cc1 (stereo not given)	inactive	–
CCOC(=O)c1c(N)sc(C(O)(C(F)(F)F)C(F)(F)F)c1-c1ccccc1	inactive	–

SMILES	outcome	potentiation
CC1CCCN(CCCN2C(=O)C3C(C(=O)Nc4ccc(Cl)cc4)C4C=CC3(O4)C2C(=O)NC2CCCCC2)C1 (stereo not given)	inactive	–
O=C(C[n+]1cccc(CNC(=O)c2ccc(OC(F)F)cc2)c1)Nc1ccc(SC(F)F)cc1	inactive	–
Cc1ncsc1CCOC(=O)c1cccc([N+](=O)[O-])c1	inactive	–
CC#CC[N+](C)(C)CCCCCCCCCCCC	inactive	–
Cc1cc(OCc2cc(C(=O)NCCN3CCCCC3CO)no2)cc(C)c1Cl (stereo not given)	inactive	–
Cc1cc(N2CCC(C)CC2)nc2cccc(O)c12	inactive	–
Fc1ccccc1COc1ccc(Br)cc1CNCC1CCCO1 (stereo not given)	inactive	–
Cn1cc(CNCC2CCCO2)c(-c2ccc(Oc3ccccc3)cc2)n1 (stereo not given)	inactive	–
COc1cccc(C2=NN(C(=O)c3ccco3)C(c3ccco3)C2)c1 (stereo not given)	inactive	–
O=C(COC(=O)Cn1cnc2ccccc2c1=O)Nc1ccccc1Sc1ccc(Cl)cc1	inactive	–
NC(=O)c1nsc(C(=O)N(Cc2ccccc2Cl)C(C(=O)NCC2CCCO2)c2ccc(O)cc2)c1N (stereo not given)	inactive	–
O=C(NC1CCCCC1)N1CCN(C(c2ccccc2)c2ccccc2)CC1	inactive	–
Cc1ccc(NC(=S)N(CCCN(C)C)Cc2cc3cc4c(cc3[nH]c2=O)OCO4)c(C)c1	inactive	–
CCCC[n+]1c2ccccc2cc2ccccc21	inactive	–
CC(C)(C)CC(C)(C)NCC(O)COc1ccc2c(c1)CCC2 (stereo not given)	inactive	–
CCOc1ccc(Cl)cc1/C=N/O	inactive	–
O=C(C[n+]1cc(-c2ccc(Cl)c(Cl)c2)n2c1CCC2)N1c2ccccc2Sc2ccccc21	inactive	–
CC1CCc2c(sc3ncnc(SCC(=O)Nc4ccc(C(=O)O)cc4)c23)C1 (stereo not given)	inactive	–
NS(=O)(=O)c1ccc(Nc2nc(-c3ccc(O)cc3O)cs2)cc1	inactive	–
CCCn1c(NC(=O)c2ccc(Cl)c(S(=O)(=O)N3CCCC3)c2)nc2ccccc21	–	24% (active)
